# In PubChem BioAssay:
# Values without a mark were called inactive. Calls of active or inactive are those of the source.
# Biological target: Dihydroorotate dehydrogenase (quinone), mitochondrial (Plasmodium falciparum (isolate 3D7)) (UniProt Q08210)
# Experiment: inhibition of P. falciparum DHODH – biochemical, C-terminal His tag, absorbance 600 nm, primary screen (AID 1175);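 further: recombinant parasite enzyme with a five histidine tag at its C terminus; test concentration not given here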
# Details: PfDHODH enzyme, DCIP absorbance 600 nm; higher = more signal, called active from +8 up or from −8 down
# Chain of Dihydroorotate dehydrogenase (quinone), mitochondrial (Plasmodium falciparum (isolate 3D7)) (Q08210 whole entry, looked up): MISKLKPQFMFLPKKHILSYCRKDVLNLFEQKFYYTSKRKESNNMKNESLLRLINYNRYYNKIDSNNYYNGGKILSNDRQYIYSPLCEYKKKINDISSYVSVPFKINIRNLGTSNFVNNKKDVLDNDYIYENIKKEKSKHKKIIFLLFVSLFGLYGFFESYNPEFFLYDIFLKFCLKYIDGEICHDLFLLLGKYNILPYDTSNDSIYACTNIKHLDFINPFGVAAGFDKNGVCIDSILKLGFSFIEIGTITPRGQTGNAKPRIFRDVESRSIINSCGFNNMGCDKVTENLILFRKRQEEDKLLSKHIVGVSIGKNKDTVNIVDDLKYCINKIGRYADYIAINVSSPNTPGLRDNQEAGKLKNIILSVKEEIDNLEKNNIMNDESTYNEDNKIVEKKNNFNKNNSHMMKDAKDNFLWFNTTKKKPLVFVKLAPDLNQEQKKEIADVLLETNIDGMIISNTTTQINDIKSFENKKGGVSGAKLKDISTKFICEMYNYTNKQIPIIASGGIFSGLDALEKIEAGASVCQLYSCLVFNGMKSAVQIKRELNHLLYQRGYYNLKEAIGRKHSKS
row,SMILES,composite z-score
1,O=C1c2ccccc2[C@](Cc2ccccc2I)(C(=O)NCc2ccccc2)[C@H](c2ccc(CO)cc2)N1C1CCCCC1,-0.567
2,COc1ccc(C(O)C2C=CC3C(=O)N(C)C(=O)C3N2N2CCCCC2)cc1 (stereo not given),0.0624
3,C=C1C2CC3C(=C4C(CO[C@@H]4[C@H]4CCCN4S(=O)(=O)c4ccccc4[N+](=O)[O-])C4C(=O)N(C)C(=O)C34)CC2C(=O)N1C (stereo not given in full),-0.911
4,COCCOC(=O)N1C(=O)[C@@]2(c3cc(C#CC4=CCCCC4)ccc31)[C@H](c1ccc(O)cc1)N1[C@H](c3ccccc3)[C@H](c3ccccc3)OC(=O)[C@H]1[C@@H]2C(=O)Nc1nc2ccccc2s1,-0.399
5,C[C@H]1C2=C3C(CC[C@H]4C(OCc5ccc(F)cc5C(F)(F)F)OC[C@](C)([C@@H]34)N(C(=O)OC(C)(C)C)C2)C(CO)C1CO (stereo not given in full),-0.108
6,COCCOC(=O)N1C(=O)[C@@]2(c3cc(C#CC4(O)CCCCCC4)ccc31)[C@H](C(=O)N1CCCCCCC1)[C@H]1C(=O)O[C@H](c3ccccc3)[C@H](c3ccccc3)N1[C@@H]2c1ccc(OCCO)cc1,-2.1
7,COCCOC(=O)N1C(=O)[C@@]2(c3cc(C#CC4(O)CCCCCC4)ccc31)[C@H](C(N)=O)[C@H]1C(=O)O[C@H](c3ccccc3)[C@H](c3ccccc3)N1[C@@H]2c1ccccc1OCCO,1.34
8,CC(=O)N1Cc2ccccc2C[C@]2(N=C(c3ccc(OCCCO)cc3)O[C@@H]2c2ccccc2)C1=O,-0.375
9,O=C1OCC=C[C@H]2OC34C=CCN(c5ccc(Cl)cc5)C(=O)[C@H]3N(CCCCCO)C(=O)[C@@H]4[C@@H]12 (stereo not given in full),0.193
10,C=C(C(=O)CC[C@H](OC(=O)c1cccnc1)c1cccc(OCCO)c1)C(C)C,0.612
11,CC(C)C(O)C1C=CC2C(=O)N(C)C(=O)C2N1N(c1ccccc1)c1ccccc1 (stereo not given),0.85
12,O=C1O[C@@H](c2ccccc2)[C@@H](c2ccccc2)N2[C@@H](c3ccc(O)cc3)[C@]3(C(=O)Nc4ccccc43)[C@@H](C(=O)Nc3nc4ccccc4s3)[C@H]12,0.162
13,COC(=O)[C@@]1(Cc2ccc(OC)cc2)[C@H]2c3cc(C(=O)N(C)C)n(Cc4ccccc4)c3C[C@H]2CN1C(=O)c1ccccc1,0.171
14,CC1CC/C=C\[C@H]2OC34C=CCN(CCN5CCOCC5)C(=O)[C@H]3N(CCO)C(=O)[C@@H]4C2C(=O)O1 (stereo not given in full),-0.4
15,COC(=O)[C@]1(CCS(=O)(=O)c2ccccc2)N=C(c2ccc(OCCCO)cc2)O[C@@H]1c1ccccc1CN=[N+]=[N-],1.09
16,CC(C)(C)OC(=O)CC[C@]1(C(=O)O)N=C(c2ccc(OCCCO)cc2)O[C@H]1c1ccccc1,-14.3 (active)
17,O=C1c2ccccc2[C@@]2(Cc3ccccc3N(C3CC3)C2=O)[C@H](c2ccc(CO)cc2)N1C1CCCCC1,-4.68
18,COCCOC(=O)N1C(=O)[C@@]2(c3ccccc31)[C@H](c1ccc(OCCO)cc1)N1[C@H](c3ccccc3)[C@H](c3ccccc3)OC(=O)[C@H]1[C@@H]2C(=O)Nc1nc2ccccc2s1,-0.383
19,[N-]=[N+]=Nc1ccccc1C[C@@]1(C(=O)O)N=C(c2ccc(OCCCO)cc2)O[C@@H]1c1ccccc1,0.624
20,CCCNC(=O)[C@@]1(c2ccc([N+](=O)[O-])cc2)CC(=O)N(C2CCCCC2)[C@@H]1c1ccc(CO)cc1I,0.478
21,COc1ccc([Si](C)(C)[C@H]2[C@H](CCn3cc([C@H](O)c4ccccc4)nn3)O[C@@]3(C(=O)N(Cc4ccc(N5CCOC5=O)cc4)c4ccccc43)[C@@H]2C)cc1,0.624
22,COCCCNC(=O)[C@@]1(Sc2ccc(C)cc2)CC(=O)N(Cc2cc(C(F)(F)F)cc(C(F)(F)F)c2)[C@@H]1c1ccc(CO)cc1,-0.669
23,C=CCC(OC(C)=O)[C@@H]1[C@@H](N(Cc2cc3ccccc3o2)C(=O)Cc2ccc(F)cc2)c2cc(OCCCO)ccc2N1C(=O)c1ccc2ccccc2n1 (stereo not given in full),-0.235
24,CCCCC(=C=CC[C@@H](O)c1ccc(OCCO)cc1)C[C@@H](O)COCc1ccccc1,-2.29
25,O=C1O[C@@H](c2ccccc2)[C@@H](c2ccccc2)N2[C@@H](c3ccc(O)cc3)[C@]3(C(=O)Nc4ccc(C#CCCO)cc43)[C@@H](C(=O)NC[C@H](O)c3ccccc3)[C@H]12,0.129
